About 83,000 compounds went through this panel and 20% of them were active in at least one assay; those are over-represented in the sample as a whole.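 Activity criterion: percent growth below 10, measured after cells in 96-well plates were exposed to a single compound concentration for 48 hours.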 A number with no mark means an inactive call.
What follows are molecules tested on MDA-MB-468 breast (assay: NCI-60 one-dose screen, 48 h (100 = growth as untreated, 0 = no growth, -100 = all killed)). Details: 10 µM unless noted.

Q: How did the growth turn out when `Cc1cc(Br)c(C)cc1Br` was run?
A: 92.2%

Q: `CC(=O)Oc1ccccc1C(=O)/C=C/c1cccc([N+](=O)[O-])c1` was tested. Which growth did it give?
A: 61.2%

Q: With `Fc1ccc2[nH]cc(-c3nc(-c4ccsc4)cs3)c2c1` as the molecule, how does the growth read?
A: 69.6%

Q: `COc1ccc(-c2nc3sc(-c4ccccc4)cn3n2)cc1` was tested. Which growth did it give?
A: 18.7%

Reference: PubChem BioAssay (NCI)
